Data: PubChem BioAssay AID1956 (SRMLSC, 2009)
The campaign covered roughly 220,000 compounds. About 10 (0.005%) were called active. Rule as the data show it: active = maximum fold increase above about 1.5; inconclusive = no clear call, values can overlap the other calls; inactive = below that; tested in PC3 cells. A selection follows.

Test: enhancers of HSV replication in host cells, fold increase, host cell viability (AID 1956)
Conditions: HSV replication augmentation in cells; fold increase: measured here: primary screen fold increase 10 uM, at 10 µM, stronger effect = higher value; maximum fold increase: at 0.098 µM, stronger effect = higher value; viability: measured here: host cell viability series, at 25 µM, stronger effect = lower value

Structure (SMILES) | fold increase | outcome
COc1ccc(C#Cc2c(-c3ccc(OC)cc3)oc3ccc(-c4ccc5c(c4)OCO5)cc23)cc1 | 0.99 | inactive
Cc1nc(-c2ccccc2)sc1C1(C)CC(c2cccnc2)=NO1 (stereo not drawn) | 0.85 | inactive
COC(=O)c1sccc1NN1C(=O)c2ccccc2C1=O | 1.18 | inactive
COCCN1C2=C(COC(C)(C)C2)C(=S)NC1c1ccccc1 (stereo not drawn) | 0.95 | inactive
O=C1N[C@@H](Cc2ccccc2)C(=O)N2[C@@H]3N(S(=O)(=O)c4ccc(F)cc4)c4ccccc4[C@]3(Br)C[C@@H]12 | 0.86 | inactive
CCOC(=O)C[C@H]1c2ccc(C(F)(F)F)cc2S(=O)(=O)N1c1ccccc1 | 0.88 | inactive
Cc1ccc(S(=O)(=O)N(C)C)cc1NC(=O)c1n[nH]c(=O)c2ccccc12 | 0.73 | inactive
O=C(NCc1ccccc1)c1ccc(S(=O)(=O)Nc2cccc(C(F)(F)F)c2)cc1 | 0.83 | inactive
O=C1CC(Cc2ccc(Cl)cc2)C(=O)N1c1cc(Cl)ccn1 (stereo not drawn) | 1.23 | inactive
O=C(O)C(F)(F)C(NCc1ccccc1)c1ccccc1 (stereo not drawn) | 0.84 | inactive
CCN(CC)CCNCC(=O)Nc1ccc(Oc2ccccc2)cc1 | 0.94 | inactive
NS(=O)(=O)c1ccc(NC2=CC(c3ccc(F)cc3)N(c3ccc(S(N)(=O)=O)cc3)C2=O)cc1 (stereo not drawn) | 1.05 | inactive
CC(C)(C)c1ccc(/C=C2\Oc3c(ccc(O)c3CN3CCN(CCO)CC3)C2=O)cc1 | 1.25 | inactive
COc1ccc(CNC(=O)C2CC(c3ccc(C(F)(F)F)cc3)=NO2)cc1 (stereo not drawn) | 0.93 | inactive
CCN(CC)c1ccc(NC(=O)C2CCC(CNc3c(N4CCCC4)c(=O)c3=O)CC2)c(C)c1 (stereo not drawn) | 1 | inactive
COc1ccc(CCN2C(=O)N(c3ccc(OC)cc3)C(=O)C2CC(=O)Nc2ccc(OC)cc2)cc1 (stereo not drawn) | 0.88 | inactive
COC(=O)c1ccc(C(NC(=O)OCc2ccccc2)/C(F)=C/[C@@H](C)C(=O)O)cc1 (stereo partly drawn) | 0.86 | inactive
COC(=O)c1c(C)cc(O)c(C)c1O | 0.79 | inactive
O=C1CC2(CCCC2)Oc2ccc(Cl)cc21 | 0.69 | inactive
CC(C)Oc1ccc(CCC(=O)NNC(=S)NCc2ccccc2)cc1 | 1.13 | inactive
CC(=O)N[C@H]1[C@H]([C@H](O)[C@H](O)CO)OC(C(=O)O)=C[C@@H]1O | 0.87 | inactive
CC(CO)(CO)NC(=O)c1ccc(=O)[nH]n1 | 0.94 | inactive
COC(C[C@@H](O)C[C@H](O)[C@H](C)OCc1ccccc1)OC | 0.91 | inactive
COC(C[C@@H]1O[C@@H]1C(=O)[C@@H](C)OCc1ccccc1)OC | 0.81 | inactive
